Measurements reported in the supplement of paper PMC10849652.
Of roughly 8,800 targets only a part is listed; those with a hit were picked by preference. About 0.5% of all pairs of compound and target were hits.

How the values were obtained:
Assay in all cases: log2 fold change, soluble protein after heating vs DMSO (PISA); higher = thermal stabilisation; K562 lysate, 10 uM; active = over 0.2 and 3.5 SD of the protein, either way, in both replicates (recomputed)
[1] = compound: C1=CC=C(C=C1)[C@H](COC2=CC3=C(C=C2)NC(=O)N3)NC(=O)C4=CC=CN(C4=O)CC5=CC(=C(C=C5)F)F
In short: (§1)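 To prepare the extract, K562 pellets were dounce-homogenised in PBS pH 7.4 with 1 mM MgCl2, giving crude material at 1 mg/mL protein. This was treated with 10 μM compound for 30 min, then heated in aliquots for 3 min over 48°C-58°C before pooling and addition of NP-40 to 0.5% at 4°C. Centrifugation at 21,000xg for 90 min left soluble protein in the supernatant, which TMTpro 16plex LC-MS/MS quantified with equalised channel sums. Results are log-two fold changes in thermal stability compared with solvent controls, from duplicates.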

[2] = compound: CC1=C(SC2=C1C(=N[C@H](C3=NN=C(N32)C)CC(=O)N)C4=CC=C(C=C4)Cl)C
In short: as §1

[3] = compound: CC1=C2C(=CC=C1)N=C(N(C2=O)C3=CC=CC=C3C)CN4C=NC5=C(N=CN=C54)N
In short: as §1

[4] = compound: Cc1sc2c(c1C)C(c1ccc(Cl)cc1)=N[C@@H](CC(=O)OC(C)(C)C)c1nnc(C)n1-2
In short: as §1

[5] = compound: c1ccc([C@@H]2C[C@H]2NC2CCNCC2)cc1
In short: as §1

Measured: log2 fold change

DFFB (UniProt O76075)
Chain of UniProt O76075 (O76075 whole entry, looked up): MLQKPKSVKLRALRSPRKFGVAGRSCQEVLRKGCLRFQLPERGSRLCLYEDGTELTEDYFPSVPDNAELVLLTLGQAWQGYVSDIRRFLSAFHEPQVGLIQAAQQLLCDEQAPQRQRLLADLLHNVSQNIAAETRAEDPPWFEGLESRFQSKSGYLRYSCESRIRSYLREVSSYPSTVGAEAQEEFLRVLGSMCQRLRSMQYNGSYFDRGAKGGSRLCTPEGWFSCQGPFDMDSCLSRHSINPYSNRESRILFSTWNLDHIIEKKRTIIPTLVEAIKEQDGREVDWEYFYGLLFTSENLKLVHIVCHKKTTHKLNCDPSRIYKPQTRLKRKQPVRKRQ
inactive: [1] 0.06 | [2] -0.057 | [3] 0.061 | [4] -0.032 | [5] 0.081

DHCR7 (UniProt Q9UBM7)
Chain of UniProt Q9UBM7 (Q9UBM7 whole entry, looked up): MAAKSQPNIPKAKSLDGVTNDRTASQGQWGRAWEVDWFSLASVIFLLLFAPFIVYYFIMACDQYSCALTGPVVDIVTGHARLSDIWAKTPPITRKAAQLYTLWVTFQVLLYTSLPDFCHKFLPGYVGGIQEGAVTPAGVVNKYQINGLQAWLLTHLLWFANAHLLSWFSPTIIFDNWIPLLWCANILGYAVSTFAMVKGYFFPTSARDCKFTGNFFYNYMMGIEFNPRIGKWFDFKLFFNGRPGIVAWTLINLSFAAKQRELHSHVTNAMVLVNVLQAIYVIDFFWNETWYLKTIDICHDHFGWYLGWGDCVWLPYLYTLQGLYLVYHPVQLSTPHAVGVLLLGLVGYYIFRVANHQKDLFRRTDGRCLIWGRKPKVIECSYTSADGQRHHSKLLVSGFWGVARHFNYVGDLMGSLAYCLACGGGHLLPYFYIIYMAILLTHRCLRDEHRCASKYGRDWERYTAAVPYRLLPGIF
inactive: [1] -0.107 | [2] 0.028 | [3] -0.031 | [4] -0.045 | [5] 0.091

COQ9 (UniProt O75208)
Chain of UniProt O75208 (O75208 whole entry, looked up): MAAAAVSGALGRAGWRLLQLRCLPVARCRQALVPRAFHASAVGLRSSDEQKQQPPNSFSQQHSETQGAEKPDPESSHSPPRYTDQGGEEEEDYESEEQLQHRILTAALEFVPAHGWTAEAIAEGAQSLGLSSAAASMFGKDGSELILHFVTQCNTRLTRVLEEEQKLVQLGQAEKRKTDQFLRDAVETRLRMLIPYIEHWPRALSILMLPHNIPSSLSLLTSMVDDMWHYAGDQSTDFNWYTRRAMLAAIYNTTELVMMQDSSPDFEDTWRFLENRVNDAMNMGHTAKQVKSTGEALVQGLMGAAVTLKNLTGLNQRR
inactive: [1] -0.102 | [2] -0.069 | [3] 0.026 | [4] 0.015 | [5] 0.08

DCUN1D4 isoform 3 (UniProt Q92564)
Chain of UniProt Q92564 (Q92564 whole entry, looked up): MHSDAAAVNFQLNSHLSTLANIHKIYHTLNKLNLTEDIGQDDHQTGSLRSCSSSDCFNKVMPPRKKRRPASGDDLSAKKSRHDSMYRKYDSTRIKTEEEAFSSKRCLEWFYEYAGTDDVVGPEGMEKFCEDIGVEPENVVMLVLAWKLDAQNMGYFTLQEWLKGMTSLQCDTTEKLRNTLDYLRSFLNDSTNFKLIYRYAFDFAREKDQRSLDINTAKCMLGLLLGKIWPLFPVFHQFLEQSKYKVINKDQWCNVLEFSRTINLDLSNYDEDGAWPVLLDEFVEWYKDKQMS
inactive: [1] 0.084 | [2] 0.087 | [3] 0.055 | [4] -0.139 | [5] 0.055

DGCR8 (UniProt Q8WYQ5)
Chain of UniProt Q8WYQ5 (Q8WYQ5 whole entry, looked up): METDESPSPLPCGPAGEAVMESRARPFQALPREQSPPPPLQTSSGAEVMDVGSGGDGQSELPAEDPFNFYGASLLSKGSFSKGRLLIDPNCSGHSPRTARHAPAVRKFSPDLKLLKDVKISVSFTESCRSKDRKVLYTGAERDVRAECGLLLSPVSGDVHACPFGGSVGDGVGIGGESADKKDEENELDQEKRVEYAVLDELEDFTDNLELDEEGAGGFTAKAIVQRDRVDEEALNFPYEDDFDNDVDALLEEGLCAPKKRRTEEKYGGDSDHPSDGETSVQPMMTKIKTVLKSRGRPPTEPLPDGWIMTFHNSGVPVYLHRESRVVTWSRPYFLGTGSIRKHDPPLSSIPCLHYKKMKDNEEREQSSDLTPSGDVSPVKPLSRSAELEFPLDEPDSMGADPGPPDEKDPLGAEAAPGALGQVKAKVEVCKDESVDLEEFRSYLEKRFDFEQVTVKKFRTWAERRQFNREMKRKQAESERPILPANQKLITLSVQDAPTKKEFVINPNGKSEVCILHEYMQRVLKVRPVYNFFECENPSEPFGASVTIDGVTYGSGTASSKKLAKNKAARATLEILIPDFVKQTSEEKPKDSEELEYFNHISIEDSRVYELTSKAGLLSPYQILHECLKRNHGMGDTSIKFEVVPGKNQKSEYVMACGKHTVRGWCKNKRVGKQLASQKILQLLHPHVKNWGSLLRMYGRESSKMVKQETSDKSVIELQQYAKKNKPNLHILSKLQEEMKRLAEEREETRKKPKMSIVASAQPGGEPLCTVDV
inactive: [1] -0.05 | [2] 0.063 | [3] 0.004 | [4] 0.029 | [5] 0.017

DAZAP1 (UniProt Q96EP5)
Chain of UniProt Q96EP5 (Q96EP5 whole entry, looked up): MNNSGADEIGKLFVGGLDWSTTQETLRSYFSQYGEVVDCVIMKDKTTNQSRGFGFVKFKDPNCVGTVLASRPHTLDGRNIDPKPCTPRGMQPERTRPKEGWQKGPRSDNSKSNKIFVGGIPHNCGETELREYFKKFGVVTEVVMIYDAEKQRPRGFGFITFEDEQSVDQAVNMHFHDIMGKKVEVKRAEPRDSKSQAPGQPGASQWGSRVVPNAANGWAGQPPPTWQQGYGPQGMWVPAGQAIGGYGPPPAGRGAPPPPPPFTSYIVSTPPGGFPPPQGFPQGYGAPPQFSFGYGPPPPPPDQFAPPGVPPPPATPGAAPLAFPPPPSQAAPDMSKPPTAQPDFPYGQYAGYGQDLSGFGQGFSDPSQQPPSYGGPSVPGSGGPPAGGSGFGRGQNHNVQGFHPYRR
inactive: [1] 0.011 | [2] -0.046 | [3] 0.005 | [4] 0.088 | [5] -0.086

DMXL1 (UniProt Q9Y485)
inactive: [1] 0.011 | [2] 0.01 | [3] 0 | [4] -0.005 | [5] 0.016

CMBL (UniProt Q96DG6)
Chain of UniProt Q96DG6 (Q96DG6 whole entry, looked up): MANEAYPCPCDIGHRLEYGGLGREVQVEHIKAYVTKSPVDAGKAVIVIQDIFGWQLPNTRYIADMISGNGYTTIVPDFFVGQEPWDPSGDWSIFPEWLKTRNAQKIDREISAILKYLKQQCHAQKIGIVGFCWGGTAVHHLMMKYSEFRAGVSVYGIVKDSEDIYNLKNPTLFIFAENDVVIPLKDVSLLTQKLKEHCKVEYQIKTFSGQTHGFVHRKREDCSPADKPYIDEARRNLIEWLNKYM
inactive: [1] -0.01 | [2] -0.011 | [3] -0.027 | [4] -0.041 | [5] -0.078

CNOT4 isoform 6 (UniProt O95628)
Chain of UniProt O95628 (O95628 whole entry, looked up): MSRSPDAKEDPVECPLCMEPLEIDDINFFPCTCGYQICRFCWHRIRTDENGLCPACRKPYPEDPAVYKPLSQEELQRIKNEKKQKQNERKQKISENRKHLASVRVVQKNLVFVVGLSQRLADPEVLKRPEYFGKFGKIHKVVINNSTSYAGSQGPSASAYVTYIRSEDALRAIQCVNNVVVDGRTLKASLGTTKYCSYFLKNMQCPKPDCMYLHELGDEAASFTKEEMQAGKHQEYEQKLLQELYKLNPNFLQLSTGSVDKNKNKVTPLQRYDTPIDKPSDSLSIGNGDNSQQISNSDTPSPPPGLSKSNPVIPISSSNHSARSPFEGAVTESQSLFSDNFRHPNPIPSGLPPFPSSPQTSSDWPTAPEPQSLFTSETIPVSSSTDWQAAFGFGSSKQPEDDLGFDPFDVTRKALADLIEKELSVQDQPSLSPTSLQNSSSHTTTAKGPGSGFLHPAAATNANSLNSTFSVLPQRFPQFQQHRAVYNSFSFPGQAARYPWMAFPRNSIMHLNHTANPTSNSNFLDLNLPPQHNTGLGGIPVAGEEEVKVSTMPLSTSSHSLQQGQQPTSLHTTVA
inactive: [1] -0.042 | [2] -0.02 | [3] -0.028 | [4] 0.051 | [5] -0.004
